D2 ag-1: human D2 receptor agonism in beta-arrestin assay; P14416; DiscoveRx PathHunter D2 beta-arrestin, luminescence, 90 min; 100% = 57 uM dopamine signal; activation, % (concentration not given with the values); hit rate 0.084% among 360,000; in the data active = activation above about 40%; inconclusive = between about 15% and that limit
Target sequence (P14416 whole entry, looked up): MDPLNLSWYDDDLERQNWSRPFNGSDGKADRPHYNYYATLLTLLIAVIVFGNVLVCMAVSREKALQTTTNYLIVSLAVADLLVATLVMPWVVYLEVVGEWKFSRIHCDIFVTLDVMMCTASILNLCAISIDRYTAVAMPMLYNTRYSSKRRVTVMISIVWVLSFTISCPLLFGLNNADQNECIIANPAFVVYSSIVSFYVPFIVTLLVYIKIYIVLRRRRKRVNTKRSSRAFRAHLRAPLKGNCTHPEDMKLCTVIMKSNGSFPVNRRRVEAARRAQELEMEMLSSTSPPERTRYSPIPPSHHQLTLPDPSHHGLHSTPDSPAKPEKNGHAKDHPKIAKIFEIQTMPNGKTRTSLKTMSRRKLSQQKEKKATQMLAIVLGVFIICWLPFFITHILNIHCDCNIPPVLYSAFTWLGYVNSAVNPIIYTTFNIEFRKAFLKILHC
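DiscoveRx PathHunter D2 beta-arrestin cells (2,100/well) attached overnight, then compound-stimulated 90 min at 37 C in HBSS/10 mM HEPES/0.1% Tween-20 buffer; beta-galactosidase complementation read by luminescence after 1 h at ambient temperature. Dopamine 57 uM final (EC100) as control.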
D2 PAM-1: potentiates the human D2 dopamine receptor allosterically | P14416 | DiscoveRx D2 beta-arrestin cells, luminescence, 90 min; 100% = 57 uM dopamine signal | potentiation, % (concentration not given with the values) | hit rate 0.23% among 360,000 | AID 624464; in the data active = potentiation above about 50%; inconclusive = mostly about 30% to 49%
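D2 cells co-treated with compound plus 50 nM dopamine (EC20) for 90 min at 37 deg C to detect potentiation. Beta-arrestin recruitment was read as enzyme-fragment luminescence after 1 h at ambient temperature. Full response was set by 57 uM dopamine.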
D2 PAM-2: positively modulates the human D2 dopamine receptor allosterically. P14416. HEK293 T-REx D2, calcium flux, EC20 dopamine potentiation. potentiation, % at 10 µM. hit rate 0.34% among 340,000. AID 485347;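 active = potentiation over 3 SD above the plate norm, cut at about 30% in these data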; note: 0% is about no effect
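Cells plated with tetracycline inducer and held overnight at 30 C; calcium dye loaded 30–90 min at room temperature; baseline taken, compound added and read 180 s; EC20 dopamine then added and read 180 s.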
D2 antag: antagonists of human D2 dopamine receptor | HEK293 TREx D2 cells, calcium flux, dopamine EC80 | P14416 | AID 485344 | hit rate 2% among 340,000 | inhibition, % at 10 µM; in the data active = inhibition above about 30%; inactive = below that, where a call was filed; note: 0% is about no effect
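Calcium flux kinetic readout in an inducible HEK293 TREx D2 line plated overnight at 30 C. After 180 s compound exposure, an EC80 dopamine challenge follows with another 180 s kinetic read to detect antagonism.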
D2 ag-2: agonists of human D2 dopamine receptor. P14416. HEK293 T-REx D2 cells, calcium flux agonist mode. activation, % at 2 µM. hit rate 0.53% among 340,000;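 active = activation over 3 SD above normal in the single-dose calcium agonist read, cut at about 30% in these data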; note: 0% is about no effect
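Tetracycline-induced HEK293 Trex cells with D2 receptor force-coupled to calcium signaling, plated overnight at 30 C and loaded with no-wash calcium dye. Calcium flux read kinetically for 180 s after compound addition; responses flag agonists.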
* hit, by the source's call; ? = inconclusive; · = no result given. Sampled rows, rich in hits. Any-hit rate of the full collection: about 2.4%.

SMILES	D2 ag-1	D2 PAM-1	D2 PAM-2	D2 antag	D2 ag-2
COc1ccccc1OCc1ccc(C(=O)N/N=C/c2ccco2)cc1	-2	-25	-18	44*	0
NS(=O)(=O)c1ccc(NC(=S)Nc2ccn(Cc3cccc4ccccc34)n2)cc1	-3	-6	-19	42*	0
CCOC(=O)c1ccc(N2C(=O)c3[nH]nc(-c4ccc(C)cc4)c3C2c2ccc(O)c(OCC)c2)cc1 (stereo unspecified)	·	·	-2	·	0
OC1(c2ccc(Cl)cc2)CCN(Cc2cn[nH]c2-c2ccc(F)cc2)CC1	2	-16	-20	56*	3
CCC1CCCCN1CCCNC(=O)CSc1nc2nc(C)c(Cc3ccccc3)c(C)n2n1 (stereo unspecified)	-2	-10	8	-24	1
CCc1ccc2oc(C(=O)Nc3sc4c(c3C(=O)NC)CCCC4)cc(=O)c2c1	·	·	7	·	1
O=C(c1ccccc1)N1CCCCCC1	-2	-14	-5	-5	0
CC(/C=N/NC(=O)c1ccncc1)=C\c1ccccc1	-1	9	-17	-5	0
CCCC(=O)Nc1nc2nc(-c3ccccc3)cc(=O)n2[nH]1	-1	-7	3	32*	0
COc1cc(C(C)=O)ccc1OCC(O)CN1CCN(c2ccccn2)CC1 (stereo unspecified)	60*	23	-18	93*	78*
CCC(C)c1ccccc1OCCCNC1CCCC1 (stereo unspecified)	-7	-8	-26	78*	2
C=CCSc1nnc2c(n1)OC(c1cccnc1)Nc1ccccc1-2 (stereo unspecified)	2	53*	-5	-3	0
Cc1nc2c(-c3ccccc3)cnn2c(N2CCOCC2)c1C	-3	-2	-9	31*	0
CCOC(=O)c1ccc(Nc2nnc(C(C)(C)C)c(=O)[nH]2)cc1	0	-10	0	53*	0
Cc1ccc(NC(=O)Cn2cc(C(=O)C3CC3)c3ccccc32)cc1C	·	·	3	·	1
O=C(Oc1ccc2ccccc2c1)c1ccco1	-3	2	-6	-7	0
COc1ccc(CC(C)N2CCN(c3cccc(C(F)(F)F)c3)CC2)cc1OC (stereo unspecified)	6	-19	-16	74*	1
CCc1cc2cccc(C)c2nc1SCC(=O)c1ccc(NC(C)=O)cc1	-2	2	-1	47*	1
Cc1ccc(C)c(OCCCN2CCc3ccccc3C2)c1	4	-27	-19	70*	0
Fc1cccc(CSc2ncnc3c2oc2ccccc23)c1	-3	-6	-10	31*	1
CN1CCN(CCCN2c3ccccc3Sc3ccc(S(=O)(=O)N(C)C)cc32)CC1	-6	-37	-23	82*	1
Cc1ccc(S(=O)(=O)CCC(=O)OCC(=O)NNC(=O)c2ccc([N+](=O)[O-])cc2)cc1	-3	-6	2	12	1
O=C1NC(=O)C2(Br)Nc3ccc(Br)cc3C(=O)C2N1 (stereo unspecified)	-3	-3	·	·	·
O=C(NNC(=O)c1sccc1-n1cccc1)c1ccc(Cl)cc1	-2	9	4	36*	0
Cc1ccc(CN2C3CCCC2CC(NC(=O)c2ccc(F)cc2)C3)cc1 (stereo unspecified)	-2	-18	-21	92*	0
SMILES	D2 ag-1	D2 PAM-1	D2 PAM-2	D2 antag	D2 ag-2
Cc1ccc(-c2noc(-c3ccccc3NC(=O)C3CC(=O)N(c4ccccc4C)C3)n2)cc1 (stereo unspecified)	·	·	-5	·	-1
Cc1nn(Cc2ccc(F)cc2)c2sc(C(=O)Nc3nccs3)cc12	?	?	0	-6	-1
CN(C)S(=O)(=O)Nc1ccc(Oc2ccccc2)cc1	-1	-20	3	35*	0
O=C(CCn1c(=O)c2ccccc2n(Cc2cccc(F)c2)c1=O)NCc1ccc2c(c1)OCO2	·	·	7	·	0
O=C(Cn1ccn(-c2ccc(F)c(F)c2)c(=O)c1=O)NCc1ccccc1	·	·	2	·	1
COc1ccc(-n2c(=O)c3ccccc3n(CC(=O)NCCc3ccc(OC)c(OC)c3)c2=O)cc1	·	·	9	·	-1
Cn1c(=O)oc2cc(NC(=O)CCl)ccc21	2	-1	-5	32*	0
Cc1ccccc1NC1=NC(=S)N(CC(N)=O)C12CCOC(C)(C)C2 (stereo unspecified)	-3	-6	-8	44*	1
CCCCn1c(CCC)nc([N+](=O)[O-])c1Sc1ccc(Cl)cn1	-2	-13	-12	40*	2
COc1ccc(CN2CCC(C(=O)c3ccc(F)cc3)CC2)cc1	3	-83	-31	78*	1
Cc1ccc(/C(N)=N/OC(=O)c2ccco2)cc1	4	56*	-7	-2	1
CCc1cc2c(=O)oc(-c3ccc(Br)cc3)nc2s1	-3	-6	11	33*	-1
COc1ccc(CCNC2CCc3ccccc3C2)cc1 (stereo unspecified)	-5	-69	-12	81*	-1
CC(=O)Cn1c(CN2CCCC2)nc2ccccc2c1=O	-5	-6	-4	35*	1
Cc1cccc(CN2CCN(C3CN(CCc4ccccc4)S(=O)(=O)C3)CC2)c1 (stereo unspecified)	-4	-9	·	·	·
COc1ccc2[nH]c3c(c2c1)CCN1C(=O)N([C@@H](C)C(=O)NCc2ccccc2)C(=O)[C@]31C	-3	-18	1	10	36*
CCc1ccc(NC(=O)CC2C(=O)N(c3ccc(F)cc3)C(=O)N2Cc2ccc(F)cc2)cc1 (stereo unspecified)	·	·	-20	·	0
Cc1ccc(NC(=O)CCS(=O)(=O)c2ccc3c(c2)oc(=O)n3C)c(Br)c1	·	·	-5	·	0
CC(C)c1nnc(NC(=O)C2CCCN2C(=O)Nc2ccccc2F)s1 (stereo unspecified)	-2	-6	-6	38*	0
CC(C)NC(=O)COc1coc(CN2CCN(Cc3ccccc3)CC2)cc1=O	1	-2	1	-4	2
Nn1c(SCCOc2ccccc2)nnc1-c1cccnc1	-4	-2	1	33*	1
NC(N)=NS(=O)(=O)c1ccc(NC(=S)NC(=O)c2sc3ccccc3c2Cl)cc1	-6	-15	-9	-4	1
CCOC(=O)/C(=C\c1ccc(N2CCC(c3ccccc3)=N2)cc1)C(C)=O	0	-19	·	·	·
COc1ccc(OC)c(CCNC(=O)c2ccc(NC3=NC4CS(=O)(=O)CC4S3)cc2)c1 (stereo unspecified)	-3	-3	19	34*	0
CC(Oc1ccccc1)C(=O)NC1CCCCCCC1 (stereo unspecified)	4	-11	7	-12	0
Cc1cc(C(=O)N2CCC2(C)C(=O)NCc2cccc3ccccc23)nn1C (stereo unspecified)	4	-3	·	·	·
COc1ccc(Cl)cc1S(=O)(=O)NC1CC(C)(C)NC(C)(C)C1	-3	-1	-7	·	·
O=S(=O)(c1ccc(OCC(O)CN2CCCC2)cc1)N1CCOCC1 (stereo unspecified)	1	-6	3	2	0

Source: PubChem BioAssay
